# Inconclusive results are not listed. Calls of active or inactive are those of the source. Calls follow the shape of the dose curve; as a rule, active = well fitted curve in the direction sought with a large enough effect in the repeat runs; inconclusive = weak or mixed curves; inactive = no such curve, though single readings can be large; an effect the other way counts as inactive or inconclusive.
# System: not listed separately
# Test: Caspase-3/7 induction in CHO-K1 cells by small molecules, qHTS assay (AID 1346980); also: nearly all actives have a fitted effect of over 15% in size
# Conditions: CHO-K1 caspase-3/7 induction, Caspase-Glo luminescence, 17 h; series mostly up to 92.4 µM; caspase-3/7 activation: at the top concentration
# In short: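 Wild-type CHO-K1 cells exposed to compounds for 17hr at 37 C, 5% CO2. Caspase-3/7 activity then measured by Caspase-Glo 3/7 luminescence after 30min at room temperature.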
# % is scaled to controls: 0 for no effect and ±100 for the full control effect; potency is read from the fitted curve at half-maximal effect.
Structure (SMILES),caspase-3/7 activation,Potency
Cc1cc2c(OCC(CNC(C)(C)C)OC(=O)c3ccccc3)cccc2[nH]1 (stereo unspecified),-2.21% [at 42.5 µM] (inactive),–
CCOc1ccc(Cc2nccc3cc(OCC)c(OCC)cc23)cc1OCC,-2.87% [at 42.5 µM] (inactive),–
C[C@@]12CCC[C@H]1[C@@H]1CC[C@H]3C[C@@H](O)CC[C@]3(C)[C@H]1CC2,1.03% [at 42.5 µM] (inactive),–
Cc1[nH]cnc1CN1CCc2c(c3ccccc3n2C)C1=O,-1.01% [at 42.5 µM] (inactive),–
O=c1c(O)c(-c2ccc(O)cc2)oc2cc(O)cc(O)c12,–,inactive
O=C(O)c1cccc(-c2noc(-c3ccccc3F)n2)c1,-6.5% [at 42.5 µM] (inactive),–
C=C(C)[C@@H]1CCC2=CCC[C@@H](C)[C@]2(C)C1,-0.281% (inactive),–
Cc1cccc(O)c1N,0.21% (inactive),–
Cc1ccccc1N=C(N)Nc1ccccc1C,-1.48% (inactive),–
O=[N+]([O-])c1cc(C2CCCCC2)c(O)c([N+](=O)[O-])c1,0.0069% (inactive),–
O[C@@H]1CO[C@H]2[C@@H]1OC[C@@H]2O,0.919% [at 42.5 µM] (inactive),–
CCC(=O)OC,2.19% (inactive),–
CC1CC(C)C(=O)C1=O (stereo unspecified),1.06% (inactive),–
CC(C)(O)c1ccc(CNC(=O)c2cccnc2Oc2ccc3nonc3c2)cc1,-0.992% (inactive),–
NC1[C@H]2CN(c3nc4c(cc3F)c(=O)c(C(=O)O)cn4-c3ccc(F)cc3F)C[C@@H]12 (stereo partly specified),-0.515% [at 42.5 µM] (inactive),–
CC1=C(CC=O)C(C)(C)CCC1,-1.22% (inactive),–
CC(=O)NC1(c2cccc(F)c2)CCN(CC[C@@]2(c3ccc(Cl)c(Cl)c3)CN(c3ccccc3)C(=O)CO2)CC1,–,48.7 µM (active)
O=C(CCc1ccc(O)cc1)c1c(O)cc(O)cc1O,-3.23% (inactive),–
C[C@@H](O)[C@H]1C(=O)N2C(C(=O)O)=C([C@H]3CCCO3)S[C@H]12,-0.413% [at 42.5 µM] (inactive),–
O=c1cc(-c2ccccc2)oc2cc(O)cc(O)c12,-4.96% (inactive),–
O=C(OC(=O)c1ccccc1)c1ccccc1,-0.217% (inactive),–
C=CC(C)(CCC=C(C)C)OC(=O)CC(C)C (stereo unspecified),0.0805% (inactive),–
CC=C(Cl)Cl,-0.329% (inactive),–

# System: not listed separately
# Test: Caspase-3/7 induction in HepG2 cells by small molecules, qHTS cell viability counter screen (AID 1346981); also: nearly all actives have a fitted effect of over 30% in size
# Conditions: CellTiter-Fluor fluorescence, 17 h; series mostly up to 92.4 µM; activity change, negative = cytotoxicity: at the top concentration
# In short: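 Viability determined by CellTiter-Fluor fluorescence in HepG2 wells also used for the luminescent Caspase-Glo 3/7 read. Compounds were present for 16 hr at 37 C, 5% CO2 before reagent addition.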
Structure (SMILES),"activity change, negative = cytotoxicity",Potency
Cc1c(C)c2c(c(C)c1OC(=O)CCC(=O)OCCO)CC[C@@](C)(CCC[C@H](C)CCC[C@H](C)CCCC(C)C)O2,-9.71% [at 42.5 µM] (inactive),–
CN1CC(=O)N2[C@H](c3ccc4c(c3)OCO4)c3[nH]c4ccccc4c3C[C@@H]2C1=O,-12.1% [at 42.5 µM] (inactive),–
CCOc1ccccc1O[C@H](c1ccccc1)[C@H]1CNCCO1,-5.58% [at 42.5 µM] (inactive),–
O=C=Nc1cccc(C(F)(F)F)c1,5.18% (inactive),–
COc1cc(Nc2c(C#N)cnc3cc(OCCCN4CCN(C)CC4)c(OC)cc23)c(Cl)cc1Cl,–,13.3 µM (active)
CC(CN(C)C)C(C)(O)Cc1ccc(Cl)cc1 (stereo unspecified),0.803% [at 42.5 µM] (inactive),–
CCOC(=O)c1ccc(O)c(O)c1,8.02% [at 42.5 µM] (inactive),–
OC1(c2ccccc2)CCNCC1,-0.352% [at 42.5 µM] (inactive),–
CO/N=C(/C(=O)N[C@@H]1C(=O)N2C(C(=O)O)=C(COC(N)=O)CS[C@H]12)c1ccco1,-0.276% (inactive),–
Oc1c(I)cc(I)c2cccnc12,10.7% [at 42.5 µM] (inactive),–
OC[C@H]1O[C@@H](n2cnc3c(=S)nc[nH]c32)[C@H](O)[C@@H]1O,-9.11% [at 42.5 µM] (inactive),–
CCCCCCCCCI,-8.61% (inactive),–
O=C1NC(=O)c2cc([N+](=O)[O-])ccc21,2.34% (inactive),–
Cc1cc2c(OCC(CNC(C)(C)C)OC(=O)c3ccccc3)cccc2[nH]1 (stereo unspecified),-7.99% [at 42.5 µM] (inactive),–
CCOc1ccc(Cc2nccc3cc(OCC)c(OCC)cc23)cc1OCC,–,29.8 µM (active)
C[C@@]12CCC[C@H]1[C@@H]1CC[C@H]3C[C@@H](O)CC[C@]3(C)[C@H]1CC2,-1.11% [at 42.5 µM] (inactive),–
Cc1[nH]cnc1CN1CCc2c(c3ccccc3n2C)C1=O,-1.83% [at 42.5 µM] (inactive),–

Structure (SMILES),"activity change, negative = cytotoxicity",Potency
O=c1c(O)c(-c2ccc(O)cc2)oc2cc(O)cc(O)c12,–,60.9 µM (active)
O=C(O)c1cccc(-c2noc(-c3ccccc3F)n2)c1,2.99% [at 42.5 µM] (inactive),–
C=C(C)[C@@H]1CCC2=CCC[C@@H](C)[C@]2(C)C1,8.92% (inactive),–
Cc1cccc(O)c1N,-5.66% (inactive),–
Cc1ccccc1N=C(N)Nc1ccccc1C,-23.8% (inactive),–
O=[N+]([O-])c1cc(C2CCCCC2)c(O)c([N+](=O)[O-])c1,–,15.3 µM (active)
O[C@@H]1CO[C@H]2[C@@H]1OC[C@@H]2O,1.39% [at 42.5 µM] (inactive),–
CCC(=O)OC,-2.05% (inactive),–
CC1CC(C)C(=O)C1=O (stereo unspecified),-1.56% (inactive),–
CC1=C(CC=O)C(C)(C)CCC1,1.92% (inactive),–
CC(=O)NC1(c2cccc(F)c2)CCN(CC[C@@]2(c3ccc(Cl)c(Cl)c3)CN(c3ccccc3)C(=O)CO2)CC1,–,48.7 µM (active)
O=C(CCc1ccc(O)cc1)c1c(O)cc(O)cc1O,-28.1% (inactive),–
C[C@@H](O)[C@H]1C(=O)N2C(C(=O)O)=C([C@H]3CCCO3)S[C@H]12,9.48% [at 42.5 µM] (inactive),–
O=c1cc(-c2ccccc2)oc2cc(O)cc(O)c12,–,54.5 µM (active)
O=C(OC(=O)c1ccccc1)c1ccccc1,1.06% (inactive),–
C=CC(C)(CCC=C(C)C)OC(=O)CC(C)C (stereo unspecified),-1.28% (inactive),–
CC=C(Cl)Cl,-1.4% (inactive),–

# Target: Nuclear receptor subfamily 1 group I member 2 (Homo sapiens) (UniProt O75469)
# Sequence (O75469 whole entry, looked up): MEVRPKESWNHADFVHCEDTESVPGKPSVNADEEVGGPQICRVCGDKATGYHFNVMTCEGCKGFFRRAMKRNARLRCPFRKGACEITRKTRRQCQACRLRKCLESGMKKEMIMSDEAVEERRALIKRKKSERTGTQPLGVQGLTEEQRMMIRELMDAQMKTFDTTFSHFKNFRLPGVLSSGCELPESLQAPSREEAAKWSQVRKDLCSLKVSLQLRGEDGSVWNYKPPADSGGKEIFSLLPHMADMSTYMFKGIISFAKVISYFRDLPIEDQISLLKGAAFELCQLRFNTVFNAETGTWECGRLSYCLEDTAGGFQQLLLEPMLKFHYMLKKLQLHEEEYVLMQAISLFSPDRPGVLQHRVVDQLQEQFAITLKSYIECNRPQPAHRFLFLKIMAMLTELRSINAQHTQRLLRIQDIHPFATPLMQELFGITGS
# Test: Human pregnane X receptor (PXR) small molecule agonists, qHTS assay (AID 1346982); also: nearly all actives have a fitted effect of over 35% in size
# Conditions: PXR-Luc HepG2, CYP3A4 luciferase reporter, 24 h; series mostly up to 92.4 µM; activation: at the top concentration
# In short: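 Compound-induced hPXR transactivation of a CYP3A4 luciferase reporter was scored in HepG2 PXR-Luc cells over 24 hr at 37 C, 5% CO2, by luminescence.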
Structure (SMILES),Potency,activation
COC(=O)c1nc(Cl)c(Cl)nc1N,10.6 µM (active),–
Cc1c(C)c2c(c(C)c1OC(=O)CCC(=O)OCCO)CC[C@@](C)(CCC[C@H](C)CCC[C@H](C)CCCC(C)C)O2,–,18.8% [at 42.5 µM] (inactive)
CCOc1ccccc1O[C@H](c1ccccc1)[C@H]1CNCCO1,–,4.02% [at 42.5 µM] (inactive)
CC(CN(C)C)C(C)(O)Cc1ccc(Cl)cc1 (stereo unspecified),–,-13.7% [at 42.5 µM] (inactive)
CCOC(=O)c1ccc(O)c(O)c1,–,6.43% [at 42.5 µM] (inactive)
OC1(c2ccccc2)CCNCC1,–,-3.28% [at 42.5 µM] (inactive)
CC(C)C[C@H](NC(=O)[C@H](CCc1ccccc1)NC(=O)CN1CCOCC1)C(=O)N[C@@H](Cc1ccccc1)C(=O)N[C@@H](CC(C)C)C(=O)[C@@]1(C)CO1,0.0376 µM (active),–
COC(=O)C1=C(C)NC(C)=C(C(=O)O[C@@H]2CCCN(Cc3ccccc3)C2)[C@@H]1c1cccc([N+](=O)[O-])c1,2.11 µM (active),–
CC1(CN2CCC(n3c(=O)[nH]c4ccccc43)CC2)OCc2ccccc2-n2cccc21 (stereo unspecified),29.8 µM (active),–
CCCCCCCCCI,–,-4.82% (inactive)
Cc1cc2c(OCC(CNC(C)(C)C)OC(=O)c3ccccc3)cccc2[nH]1 (stereo unspecified),–,-6.99% [at 42.5 µM] (inactive)
CCOc1ccc(Cc2nccc3cc(OCC)c(OCC)cc23)cc1OCC,3.35 µM (active),–
O=C(O)c1cccc(-c2noc(-c3ccccc3F)n2)c1,0.006 µM (active),–
C=C(C)[C@@H]1CCC2=CCC[C@@H](C)[C@]2(C)C1,38.6 µM (active),–
Cc1cccc(O)c1N,–,16.4% (inactive)
O=[N+]([O-])c1cc(C2CCCCC2)c(O)c([N+](=O)[O-])c1,8.61 µM (active),–
O[C@@H]1CO[C@H]2[C@@H]1OC[C@@H]2O,–,-17.1% [at 42.5 µM] (inactive)
CCC(=O)OC,–,3.91% (inactive)
CC1CC(C)C(=O)C1=O (stereo unspecified),–,7.17% (inactive)
CC(C)(O)c1ccc(CNC(=O)c2cccnc2Oc2ccc3nonc3c2)cc1,–,21.6% (inactive)
NC1[C@H]2CN(c3nc4c(cc3F)c(=O)c(C(=O)O)cn4-c3ccc(F)cc3F)C[C@@H]12 (stereo partly specified),26.6 µM (active),–
CC1=C(CC=O)C(C)(C)CCC1,24.3 µM (active),–
C[C@@H](O)[C@H]1C(=O)N2C(C(=O)O)=C([C@H]3CCCO3)S[C@H]12,–,-1.93% [at 42.5 µM] (inactive)
O=C(OC(=O)c1ccccc1)c1ccccc1,–,-0.359% (inactive)
